# According to publication PMC7862700, “An all-to-all approach to the identification of sequence-specific readers for epigenetic DNA modifications on cytosine”:
# Key:
# Assay in all cases: DAPPL (digital affinity profiling via proximity ligation, sequencing); 10 mM Tris-HCl pH 7.5, 50 mM NaCl, 1 mM DTT, 4% glycerol, room temperature, 30 min; GST-TFs on glutathione beads, 16-mer random dsDNA library, 0.1% formaldehyde crosslink after washing; high values mean tight binding
# FEV = target: T1, FEV (Homo sapiens, UniProt Q99581 1-238); details: protein: recombinant; tags: N-terminal GST; dsDNA, one strand shown
# T1 sequence: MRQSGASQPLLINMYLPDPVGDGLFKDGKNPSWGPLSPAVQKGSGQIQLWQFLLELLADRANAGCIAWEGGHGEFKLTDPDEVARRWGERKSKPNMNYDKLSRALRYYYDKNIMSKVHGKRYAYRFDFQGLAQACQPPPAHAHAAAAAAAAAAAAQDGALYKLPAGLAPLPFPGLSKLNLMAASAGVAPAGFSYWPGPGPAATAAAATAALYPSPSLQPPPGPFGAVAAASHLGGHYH
# Summary of the method: (§1)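 Sequencing on an Illumina NextSeq500 followed washing, crosslinking with 0.1% formaldehyde, proximity ligation (BsaI/T4 ligase, 1 h, 37 °C) and PCR amplification of pools that had been incubated for 30 min at room temperature with 200 nmole of a random double-stranded 16-mer DNA library in Tris/NaCl/DTT/glycerol buffer. Each pool held DNA-barcoded human transcription factors, expressed in yeast as GST fusions and captured on glutathione beads, plus a tag-only sample. Binding signal is a hexamer's read frequency for a factor divided by its frequency in the tag-only sample.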
# ETV5 = ETV5 (Homo sapiens, UniProt P41161 1-510); details: protein: recombinant; tags: N-terminal GST; dsDNA, one strand shown
# Sequence of ETV5 (P41161 whole entry): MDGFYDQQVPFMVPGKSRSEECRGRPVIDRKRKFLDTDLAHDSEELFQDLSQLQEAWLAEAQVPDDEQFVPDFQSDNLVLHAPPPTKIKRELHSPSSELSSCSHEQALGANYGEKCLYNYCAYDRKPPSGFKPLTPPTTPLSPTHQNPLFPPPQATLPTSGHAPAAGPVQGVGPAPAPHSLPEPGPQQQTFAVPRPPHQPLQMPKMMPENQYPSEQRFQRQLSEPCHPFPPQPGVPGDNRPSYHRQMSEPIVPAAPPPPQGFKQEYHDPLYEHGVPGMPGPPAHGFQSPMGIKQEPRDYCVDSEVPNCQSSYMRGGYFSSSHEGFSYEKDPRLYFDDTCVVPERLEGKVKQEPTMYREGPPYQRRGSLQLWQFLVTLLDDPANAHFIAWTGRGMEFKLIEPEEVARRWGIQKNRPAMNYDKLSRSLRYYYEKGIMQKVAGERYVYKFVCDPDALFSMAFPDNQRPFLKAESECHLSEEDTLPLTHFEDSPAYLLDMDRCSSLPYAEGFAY
# Summary of the method: as §1
# HSF1 = HSF1 (Homo sapiens, UniProt Q00613 1-529); details: protein: recombinant; tags: N-terminal GST; chain copies: 3; dsDNA, one strand shown
# Sequence of HSF1 (Q00613 whole entry): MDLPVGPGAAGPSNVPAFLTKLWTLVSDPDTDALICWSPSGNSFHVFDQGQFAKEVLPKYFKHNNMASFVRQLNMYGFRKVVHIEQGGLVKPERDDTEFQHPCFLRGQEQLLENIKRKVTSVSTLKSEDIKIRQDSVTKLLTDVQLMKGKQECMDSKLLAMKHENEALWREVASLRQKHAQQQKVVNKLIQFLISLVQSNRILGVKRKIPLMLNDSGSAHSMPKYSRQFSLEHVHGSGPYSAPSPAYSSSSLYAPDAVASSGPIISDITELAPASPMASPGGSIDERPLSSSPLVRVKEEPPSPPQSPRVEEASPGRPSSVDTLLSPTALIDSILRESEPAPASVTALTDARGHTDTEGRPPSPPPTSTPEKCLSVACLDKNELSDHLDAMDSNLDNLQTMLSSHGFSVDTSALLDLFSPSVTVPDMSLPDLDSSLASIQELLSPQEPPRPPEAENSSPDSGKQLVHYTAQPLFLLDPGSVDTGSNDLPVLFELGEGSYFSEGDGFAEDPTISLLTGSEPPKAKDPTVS
# Summary of the method: as §1
# SPIC = target: T2, SPIC (Homo sapiens, UniProt Q8N5J4 1-248); details: protein: recombinant; tags: N-terminal GST; dsDNA, one strand shown
# T2 sequence: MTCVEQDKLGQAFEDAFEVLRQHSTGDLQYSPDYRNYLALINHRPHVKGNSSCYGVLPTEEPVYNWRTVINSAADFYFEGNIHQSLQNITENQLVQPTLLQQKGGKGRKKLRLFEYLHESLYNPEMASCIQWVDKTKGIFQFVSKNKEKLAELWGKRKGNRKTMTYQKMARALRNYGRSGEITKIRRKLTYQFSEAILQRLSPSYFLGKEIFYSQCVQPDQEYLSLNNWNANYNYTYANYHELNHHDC
# Summary of the method: as §1
# ELF4 = ELF4 (Homo sapiens, UniProt Q99607 1-663); details: protein: recombinant; tags: N-terminal GST; dsDNA, one strand shown
# Sequence of ELF4 (Q99607 whole entry): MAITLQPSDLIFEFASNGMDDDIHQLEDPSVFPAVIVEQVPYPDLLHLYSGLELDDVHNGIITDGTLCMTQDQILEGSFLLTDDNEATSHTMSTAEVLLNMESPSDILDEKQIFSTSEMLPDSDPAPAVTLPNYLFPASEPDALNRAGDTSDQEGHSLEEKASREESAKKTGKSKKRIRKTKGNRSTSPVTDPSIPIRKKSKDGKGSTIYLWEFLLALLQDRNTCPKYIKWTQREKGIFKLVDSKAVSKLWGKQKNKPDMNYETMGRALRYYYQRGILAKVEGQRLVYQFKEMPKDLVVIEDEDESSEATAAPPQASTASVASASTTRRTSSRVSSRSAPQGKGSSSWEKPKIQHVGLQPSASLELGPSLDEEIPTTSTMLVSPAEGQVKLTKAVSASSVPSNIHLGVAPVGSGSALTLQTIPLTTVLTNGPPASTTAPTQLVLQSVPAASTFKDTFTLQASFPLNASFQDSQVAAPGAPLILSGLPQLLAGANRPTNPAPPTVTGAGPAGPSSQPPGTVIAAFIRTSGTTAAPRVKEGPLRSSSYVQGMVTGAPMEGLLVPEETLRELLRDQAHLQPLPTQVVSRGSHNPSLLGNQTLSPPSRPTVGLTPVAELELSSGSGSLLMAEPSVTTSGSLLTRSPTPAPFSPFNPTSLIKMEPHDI
# Summary of the method: as §1
# ELK4 = target: T3, ELK4 (Homo sapiens, UniProt P28324-2 1-405); details: protein: recombinant; tags: N-terminal GST; dsDNA, one strand shown
# T3 sequence: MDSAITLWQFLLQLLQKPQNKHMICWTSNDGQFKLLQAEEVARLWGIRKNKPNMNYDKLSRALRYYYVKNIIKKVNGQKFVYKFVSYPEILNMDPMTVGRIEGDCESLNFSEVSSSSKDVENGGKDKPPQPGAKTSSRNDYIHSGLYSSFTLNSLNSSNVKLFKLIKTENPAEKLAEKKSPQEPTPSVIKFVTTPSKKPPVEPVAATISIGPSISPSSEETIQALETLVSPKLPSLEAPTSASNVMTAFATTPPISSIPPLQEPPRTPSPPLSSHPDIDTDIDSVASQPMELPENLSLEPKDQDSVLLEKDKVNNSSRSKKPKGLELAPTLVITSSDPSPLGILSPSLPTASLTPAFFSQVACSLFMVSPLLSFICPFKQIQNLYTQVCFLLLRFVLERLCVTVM
# Summary of the method: as §1
# ETV2 = target: T4, ETV2 (Homo sapiens, UniProt O00321 1-342); details: protein: recombinant; tags: N-terminal GST; dsDNA, one strand shown
# T4 sequence: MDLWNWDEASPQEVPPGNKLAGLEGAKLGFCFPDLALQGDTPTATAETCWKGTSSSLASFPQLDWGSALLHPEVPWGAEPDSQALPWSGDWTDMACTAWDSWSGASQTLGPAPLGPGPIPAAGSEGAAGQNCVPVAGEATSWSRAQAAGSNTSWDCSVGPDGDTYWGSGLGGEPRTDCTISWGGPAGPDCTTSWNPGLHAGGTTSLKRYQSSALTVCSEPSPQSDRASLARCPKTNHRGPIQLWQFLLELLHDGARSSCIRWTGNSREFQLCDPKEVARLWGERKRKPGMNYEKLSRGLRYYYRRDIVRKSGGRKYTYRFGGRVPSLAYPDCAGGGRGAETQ
# Summary of the method: as §1
# ELF3 = target: T5, ELF3 (Homo sapiens, UniProt P78545 1-371); details: protein: recombinant; tags: N-terminal GST; dsDNA, one strand shown
# T5 sequence: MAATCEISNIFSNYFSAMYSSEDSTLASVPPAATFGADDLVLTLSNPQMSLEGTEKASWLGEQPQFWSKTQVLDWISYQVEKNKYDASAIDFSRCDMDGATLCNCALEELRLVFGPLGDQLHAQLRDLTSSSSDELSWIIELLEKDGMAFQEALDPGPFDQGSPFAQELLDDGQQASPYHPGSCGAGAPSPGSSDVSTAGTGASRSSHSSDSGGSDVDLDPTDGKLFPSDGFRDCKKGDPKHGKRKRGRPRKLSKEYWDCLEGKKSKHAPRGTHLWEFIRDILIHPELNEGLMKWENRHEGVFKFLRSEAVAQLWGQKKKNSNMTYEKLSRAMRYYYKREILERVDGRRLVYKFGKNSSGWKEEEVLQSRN
# Summary of the method: as §1
# CRX = CRX (Homo sapiens, UniProt O43186 1-299); details: protein: recombinant; tags: N-terminal GST; dsDNA, one strand shown
# Sequence of CRX (O43186 whole entry): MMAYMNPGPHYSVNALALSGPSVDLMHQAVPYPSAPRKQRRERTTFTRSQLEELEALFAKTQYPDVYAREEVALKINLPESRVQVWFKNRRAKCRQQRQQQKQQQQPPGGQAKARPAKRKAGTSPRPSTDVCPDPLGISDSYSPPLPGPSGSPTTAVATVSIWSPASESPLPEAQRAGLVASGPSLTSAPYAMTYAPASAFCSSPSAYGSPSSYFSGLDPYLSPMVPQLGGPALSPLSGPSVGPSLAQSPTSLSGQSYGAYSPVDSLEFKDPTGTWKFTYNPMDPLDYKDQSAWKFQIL
# Summary of the method: as §1
# ETV1 = ETV1 (Homo sapiens, UniProt P50549 1-477); details: protein: recombinant; tags: N-terminal GST; dsDNA, one strand shown
# Sequence of ETV1 (P50549 whole entry): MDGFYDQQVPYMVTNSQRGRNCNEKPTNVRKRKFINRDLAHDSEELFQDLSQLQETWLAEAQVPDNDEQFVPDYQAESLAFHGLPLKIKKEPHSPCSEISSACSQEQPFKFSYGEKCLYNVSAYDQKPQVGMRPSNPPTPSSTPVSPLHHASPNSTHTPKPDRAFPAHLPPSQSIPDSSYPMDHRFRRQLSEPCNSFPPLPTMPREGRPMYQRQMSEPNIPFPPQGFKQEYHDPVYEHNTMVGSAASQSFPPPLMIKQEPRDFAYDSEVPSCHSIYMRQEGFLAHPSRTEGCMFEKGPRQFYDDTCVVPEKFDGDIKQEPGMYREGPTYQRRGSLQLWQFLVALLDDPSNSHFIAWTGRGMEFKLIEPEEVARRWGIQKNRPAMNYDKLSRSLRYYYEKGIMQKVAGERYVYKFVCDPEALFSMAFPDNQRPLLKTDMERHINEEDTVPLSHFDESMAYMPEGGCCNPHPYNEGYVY
# Summary of the method: as §1
# ERF = target: T6, ERF (Homo sapiens, UniProt P50548 1-548); details: protein: recombinant; tags: N-terminal GST; dsDNA, one strand shown
# T6 sequence: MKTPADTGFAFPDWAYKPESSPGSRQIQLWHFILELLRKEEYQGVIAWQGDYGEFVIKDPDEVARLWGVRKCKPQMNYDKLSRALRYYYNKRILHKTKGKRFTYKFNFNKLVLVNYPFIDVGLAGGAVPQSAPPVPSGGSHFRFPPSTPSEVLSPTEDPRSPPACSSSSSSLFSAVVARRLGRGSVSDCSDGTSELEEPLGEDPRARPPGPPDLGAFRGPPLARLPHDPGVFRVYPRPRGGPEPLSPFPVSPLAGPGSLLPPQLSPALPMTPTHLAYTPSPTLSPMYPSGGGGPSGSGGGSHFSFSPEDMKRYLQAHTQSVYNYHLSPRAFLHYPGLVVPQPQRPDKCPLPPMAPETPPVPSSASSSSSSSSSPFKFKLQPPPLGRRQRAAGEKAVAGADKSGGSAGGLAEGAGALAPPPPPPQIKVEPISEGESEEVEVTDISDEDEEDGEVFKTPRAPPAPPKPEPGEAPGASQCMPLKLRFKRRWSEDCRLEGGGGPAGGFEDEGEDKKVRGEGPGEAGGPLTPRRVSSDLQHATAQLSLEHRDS
# Summary of the method: as §1
# ETV3L = target: T7, ETV3L (Homo sapiens, UniProt Q6ZN32 1-361); details: protein: recombinant; tags: N-terminal GST; dsDNA, one strand shown
# T7 sequence: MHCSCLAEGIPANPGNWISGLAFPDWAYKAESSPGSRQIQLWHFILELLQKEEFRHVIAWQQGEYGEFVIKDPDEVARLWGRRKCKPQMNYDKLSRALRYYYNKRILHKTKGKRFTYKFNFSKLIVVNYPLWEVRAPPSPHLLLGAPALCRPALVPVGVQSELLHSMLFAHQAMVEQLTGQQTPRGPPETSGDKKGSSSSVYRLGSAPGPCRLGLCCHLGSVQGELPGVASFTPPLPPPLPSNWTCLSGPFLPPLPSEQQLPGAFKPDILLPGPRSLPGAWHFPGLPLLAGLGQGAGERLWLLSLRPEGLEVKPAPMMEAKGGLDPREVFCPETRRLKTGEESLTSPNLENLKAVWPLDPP
# Summary of the method: as §1
# ETS2 = target: T8, ETS2 (Homo sapiens, UniProt P15036 1-469); details: protein: recombinant; tags: N-terminal GST; dsDNA, one strand shown
# T8 sequence: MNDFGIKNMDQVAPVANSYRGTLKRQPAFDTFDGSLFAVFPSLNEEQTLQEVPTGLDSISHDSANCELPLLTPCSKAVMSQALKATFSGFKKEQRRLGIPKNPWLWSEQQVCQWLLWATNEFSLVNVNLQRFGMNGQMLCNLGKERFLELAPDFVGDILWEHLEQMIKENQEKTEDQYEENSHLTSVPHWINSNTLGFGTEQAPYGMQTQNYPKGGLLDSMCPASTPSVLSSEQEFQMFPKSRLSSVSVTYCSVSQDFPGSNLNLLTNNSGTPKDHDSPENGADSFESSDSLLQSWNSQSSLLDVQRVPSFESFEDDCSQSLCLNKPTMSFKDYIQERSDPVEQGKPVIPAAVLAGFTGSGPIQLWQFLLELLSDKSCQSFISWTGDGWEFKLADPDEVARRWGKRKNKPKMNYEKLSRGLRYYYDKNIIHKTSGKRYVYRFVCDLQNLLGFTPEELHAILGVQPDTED
# Summary of the method: as §1
# SPDEF = target: T9, SPDEF (Homo sapiens, UniProt O95238 1-335); details: protein: recombinant; tags: N-terminal GST; dsDNA, one strand shown
# T9 sequence: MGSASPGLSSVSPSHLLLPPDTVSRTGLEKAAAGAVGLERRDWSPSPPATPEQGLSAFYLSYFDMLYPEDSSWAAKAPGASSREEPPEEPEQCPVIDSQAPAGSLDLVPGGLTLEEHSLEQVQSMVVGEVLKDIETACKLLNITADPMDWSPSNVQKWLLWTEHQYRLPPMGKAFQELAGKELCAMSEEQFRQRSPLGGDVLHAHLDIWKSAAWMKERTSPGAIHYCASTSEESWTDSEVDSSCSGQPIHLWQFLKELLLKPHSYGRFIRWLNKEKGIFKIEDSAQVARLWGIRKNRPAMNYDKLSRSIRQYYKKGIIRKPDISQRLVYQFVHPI
# Summary of the method: as §1
# ETV7 = target: T10, ETV7 (Homo sapiens, UniProt Q9Y603 1-341); details: protein: recombinant; tags: N-terminal GST; dsDNA, one strand shown
# T10 sequence: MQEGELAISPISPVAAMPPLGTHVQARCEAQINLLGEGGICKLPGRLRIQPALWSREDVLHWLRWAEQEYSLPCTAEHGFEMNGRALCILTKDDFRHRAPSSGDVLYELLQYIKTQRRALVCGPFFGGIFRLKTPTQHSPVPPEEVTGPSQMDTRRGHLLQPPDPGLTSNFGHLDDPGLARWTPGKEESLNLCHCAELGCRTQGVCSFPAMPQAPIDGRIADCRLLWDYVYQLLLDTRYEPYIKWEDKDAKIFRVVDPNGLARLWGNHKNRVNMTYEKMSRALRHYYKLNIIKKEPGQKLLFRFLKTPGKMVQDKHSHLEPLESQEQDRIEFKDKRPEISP
# Summary of the method: as §1
# ELF5 = target: T11, ELF5 (Homo sapiens, UniProt Q9UKW6-2 1-255); details: protein: recombinant; tags: N-terminal GST; dsDNA, one strand shown
# T11 sequence: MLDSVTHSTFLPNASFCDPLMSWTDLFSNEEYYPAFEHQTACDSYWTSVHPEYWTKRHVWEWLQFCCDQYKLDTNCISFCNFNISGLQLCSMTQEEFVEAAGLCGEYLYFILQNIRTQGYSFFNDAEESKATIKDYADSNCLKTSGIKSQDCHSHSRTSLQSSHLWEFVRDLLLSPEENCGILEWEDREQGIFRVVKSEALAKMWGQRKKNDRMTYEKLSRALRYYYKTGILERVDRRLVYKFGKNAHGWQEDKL
# Summary of the method: as §1
# ETV3 = target: T12, ETV3 (Homo sapiens, UniProt P41162-2 1-143); details: protein: recombinant; tags: N-terminal GST; dsDNA, one strand shown
# T12 sequence: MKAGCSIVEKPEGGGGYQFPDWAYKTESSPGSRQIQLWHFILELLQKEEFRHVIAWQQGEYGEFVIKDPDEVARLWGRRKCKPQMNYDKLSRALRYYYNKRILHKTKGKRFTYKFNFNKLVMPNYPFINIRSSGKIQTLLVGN
# Summary of the method: as §1
# ETV6 = ETV6 (Homo sapiens, UniProt P41212 1-452); details: protein: recombinant; tags: N-terminal GST; dsDNA, one strand shown
# Sequence of ETV6 (P41212 whole entry): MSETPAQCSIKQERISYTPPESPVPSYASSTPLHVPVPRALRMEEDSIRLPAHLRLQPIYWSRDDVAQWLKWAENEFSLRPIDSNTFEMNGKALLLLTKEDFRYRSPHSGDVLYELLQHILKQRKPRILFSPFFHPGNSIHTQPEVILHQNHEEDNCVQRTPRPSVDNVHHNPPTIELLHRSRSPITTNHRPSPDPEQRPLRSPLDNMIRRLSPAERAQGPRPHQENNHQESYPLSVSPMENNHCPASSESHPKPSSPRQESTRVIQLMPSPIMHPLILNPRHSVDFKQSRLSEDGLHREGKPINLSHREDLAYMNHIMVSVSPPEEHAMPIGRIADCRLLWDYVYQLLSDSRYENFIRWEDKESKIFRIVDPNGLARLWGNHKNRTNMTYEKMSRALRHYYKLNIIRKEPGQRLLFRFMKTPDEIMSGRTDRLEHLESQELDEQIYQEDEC
# Summary of the method: as §1
sequence,measurement,setting,value
AATTGG,binding signal,FEV,"1.43 fold enrichment (6-mer frequency, TF over GST control)"
same,binding signal,ETV5,"1.4 fold enrichment (6-mer frequency, TF over GST control)"
same,binding signal,HSF1,"1.2 fold enrichment (6-mer frequency, TF over GST control)"
same,binding signal,SPIC,"1.26 fold enrichment (6-mer frequency, TF over GST control)"
same,binding signal,ELF4,"1.38 fold enrichment (6-mer frequency, TF over GST control)"
same,binding signal,ELK4,"1.16 fold enrichment (6-mer frequency, TF over GST control)"
same,binding signal,ETV2,"1.2 fold enrichment (6-mer frequency, TF over GST control)"
same,binding signal,ELF3,"1.35 fold enrichment (6-mer frequency, TF over GST control)"
same,binding signal,CRX,"1.23 fold enrichment (6-mer frequency, TF over GST control)"
same,binding signal,ETV1,"1.39 fold enrichment (6-mer frequency, TF over GST control)"
same,binding signal,ERF,"1.26 fold enrichment (6-mer frequency, TF over GST control)"
same,binding signal,ETV3L,"1.33 fold enrichment (6-mer frequency, TF over GST control)"
same,binding signal,ETS2,"1.33 fold enrichment (6-mer frequency, TF over GST control)"
same,binding signal,SPDEF,"1.31 fold enrichment (6-mer frequency, TF over GST control)"
same,binding signal,ETV7,"1.42 fold enrichment (6-mer frequency, TF over GST control)"
same,binding signal,ELF5,"1.35 fold enrichment (6-mer frequency, TF over GST control)"
same,binding signal,ETV3,"1.28 fold enrichment (6-mer frequency, TF over GST control)"
same,binding signal,ETV6,"1.44 fold enrichment (6-mer frequency, TF over GST control)"
